The source of these data is PubChem BioAssay.

This assay has as its system Wnt5a (protein binding on small-molecule microarray). As to the kind of experiment: Wnt5a binders on small-molecule microarray, primary screen, biophysical, 635/667 nm fluorescence (AID 1142).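 Note: fluorescence read at 667 nm with signal to noise per printed feature.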 The settings on record: 635 nm fluorescence, higher = more signal.
`C=CCC(OC(C)=O)[C@@H]1[C@@H](N(Cc2cc3ccccc3o2)C(=O)c2ccc(C)cc2)c2cc(OCCCO)ccc2N1C(=O)c1ccc2ccccc2c1` (stereo not given in full) registered a composite z-score of 0.132.
To `COc1c(C)cc(-c2cc3c(c(-c4ccc(Oc5ccccc5)cc4)n2)[Si](C(C)C)(C(C)C)OC3)cc1C` belongs 0.285; to `COc1ccc([Si](C)(C)[C@@H]2[C@@H](CC(=O)N3CCC[C@H]3CO)O[C@]3(C(=O)N(C)c4c(Br)cc(C)cc43)[C@H]2C)cc1`, 0.29.
As for `CCC(CC)C(O)C1C=CC2C(=O)N(c3ccccc3)C(=O)C2N1Nc1ccc(C#N)cc1` (stereo not given), the composite z-score turned out to be 0.658.
To `C=CCC(OC(C)=O)[C@@H]1[C@@H](N(Cc2ccc(-c3ccccc3)cc2)C(=O)Cc2ccc(F)cc2)c2cc(OCCCO)ccc2N1C(=O)c1ccc2ccccc2n1` (stereo not given in full) belongs -0.212; to `C=C[C@@H](COC(C)=O)N(Cc1ccccc1[N+](=O)[O-])S(=O)(=O)c1ccc(Br)cc1`, 0.521.
Under `COCCOC(=O)N1C(=O)[C@@]2(c3cc(C#CC4=CCCCC4)ccc31)[C@H](C(=O)NC[C@H](O)c1ccccc1)[C@H]1C(=O)O[C@H](c3ccccc3)[C@H](c3ccccc3)N1[C@@H]2c1ccc(O)cc1` stands 0.236.
As to `[N-]=[N+]=Nc1ccccc1[C@@H]1OC(c2ccc(OCCCO)cc2)=N[C@]1(CCS(=O)(=O)c1ccccc1)C(=O)N1CCOCC1`, the composite z-score came out at 1.3.
To `Cc1ccc(S[C@]2(C(=O)NCC(C)C)CC(=O)N(Cc3ccccc3Cl)[C@@H]2c2ccc(CO)cc2)cc1` belongs -0.343; to `CC(C)C(=C=CC[C@@H](O)c1ccccc1OCCO)C[C@@H](O)c1ccccn1`, -0.0212.
